# Data: PubChem BioAssay AID624267 (The Scripps Research Institute Molecular Screening Center, 2012)
# Screen size: about 360,000 compounds; about 1,400 (0.39%) were called active. Many of the other results were omitted from the sample, so actives are more common in it than they were. Unmarked numbers belong to inactive results. Cut-off read from the data, not from the text of the source: active = inhibition above about 21%; inactive = the rest.
# Biological target: Receptor-interacting serine/threonine-protein kinase 2 (Homo sapiens) (UniProt O43353)
# Sequence (O43353 whole entry, looked up): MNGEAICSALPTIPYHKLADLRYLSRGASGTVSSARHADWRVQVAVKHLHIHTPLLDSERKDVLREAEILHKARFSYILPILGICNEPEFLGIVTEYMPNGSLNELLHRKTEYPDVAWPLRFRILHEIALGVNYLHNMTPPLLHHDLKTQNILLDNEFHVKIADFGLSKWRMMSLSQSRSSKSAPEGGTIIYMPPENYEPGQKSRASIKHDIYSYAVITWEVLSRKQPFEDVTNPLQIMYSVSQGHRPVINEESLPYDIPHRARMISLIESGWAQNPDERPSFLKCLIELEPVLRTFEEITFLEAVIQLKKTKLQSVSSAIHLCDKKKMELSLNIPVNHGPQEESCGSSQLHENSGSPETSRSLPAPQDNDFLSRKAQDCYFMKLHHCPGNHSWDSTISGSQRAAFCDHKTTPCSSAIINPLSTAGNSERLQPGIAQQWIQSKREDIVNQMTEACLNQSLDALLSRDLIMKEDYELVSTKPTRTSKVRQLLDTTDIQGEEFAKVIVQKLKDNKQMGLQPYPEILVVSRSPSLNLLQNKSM
# Assay: NOD2-RIPK2 binding disruptors in cells, primary screen, fluorescence, CHO cells, BLA complementation (AID 624267);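 note: 0% = vehicle only and 100% = reference blocker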
# Conditions: CHO BLA complementation NOD2-RIPK2, CCF4 ratio; at 4.98 µM; stronger effect = higher value
row,Structure (SMILES),inhibition
1,NC(=O)COc1ccccc1C(=O)NC12CC3CC(CC(C3)C1)C2,2.45%
2,CC(C)(C)c1nnc(NC(=O)C2c3ccccc3Oc3ccccc32)s1,13.8%
3,CCOc1ccccc1NC(=O)CCS(=O)(=O)c1cccc2nsnc12,5.35%
4,Oc1ccc2ccc3cccc[n+]3c2c1,23.5% (active)
5,O=C(CCN1C(=O)COc2ccccc21)NCCCN1CCN(c2ccc(F)cc2)CC1,-5.53%
6,O=S(=O)(c1ccc(OCC(O)CN2CCN(c3ccccc3Cl)CC2)cc1)N1CCOCC1 (configuration not stated),-2.63%
7,CCCCC(CC(C)O)c1n[nH]c(=S)n1-c1ccccc1 (configuration not stated),-17.4%
8,CC(C)(C)n1nc2c(c1NC(=O)c1ccc(S(=O)(=O)N3CCCC3)cc1)CS(=O)C2 (configuration not stated),1.52%
9,COc1cc(/C=C(\C#N)c2nc3c(s2)CC(C)CC3)ccc1O (configuration not stated),23.2% (active)
10,Cc1nnc(SCC(=O)Nn2cnnc2)s1,34.9% (active)
11,O=C(OCc1nnc(-c2ccccc2)o1)c1ccc2c(c1)C(=O)N(CCc1ccccc1)C2=O,9.8%
12,O=C(CN1CCN(S(=O)(=O)c2ccc(F)cc2)CC1)NC1CC1,0.22%
13,O=C(O)CC(Cc1ccccc1)C(=O)Nc1ccc([N+](=O)[O-])cc1 (configuration not stated),-1.04%
14,COc1ccc2ccccc2c1CNCc1ccccn1,-4.61%
15,COc1cc(C)c(C(C)C)cc1S(=O)(=O)n1ccnc1,-1.8%
16,Cc1ccccc1CNC(=O)CCC(=O)N1Cc2ccccc2Oc2ncccc21,-3.11%
17,COc1ccccc1N1N=C(c2cccs2)CC1c1ccccc1 (configuration not stated),49.9% (active)
18,N#Cc1cc([N+](=O)[O-])ccc1NCC1CCCO1 (configuration not stated),-32.9%
19,CC(C)(C)c1ccc(CCC2OCC(CN3CCOCC3)O2)cc1 (configuration not stated),-4.96%
20,CCOc1ccc(S(=O)(=O)NCc2ccc3c(c2)OCO3)cc1C,-3.55%
21,O=C(Nc1ccccc1)C1CC(=O)n2c(nc3ccccc32)N1 (configuration not stated),-8.18%
22,CCCc1cc(=O)oc2c(C)c(OCC(=O)Nc3ccccn3)ccc12,-2.73%
23,O=C(O)/C=C/C(=O)NNc1ccc([N+](=O)[O-])cc1,-11.2%
24,O=C(Nc1ccc(CSc2ccccc2)cc1)c1ccc(CN2CCOCC2)cc1,-2.26%

row,Structure (SMILES),inhibition
1,N#CCCN(C(=O)COC(=O)c1ccc(S(=O)(=O)N2CCCCCC2)cc1)c1ccccc1,-9.9%
2,CCOC(=O)Cc1c(C)nc2c(C#N)c(C)nn2c1C,1.59%
3,O=C1C(C=NCC2CCCO2)=C(O)c2ccccc21 (configuration not stated),-5.23%
4,Brc1ccc(C2=CC(c3ccco3)n3ncnc3N2)cc1 (configuration not stated),24.6% (active)
5,CC(C)CNC(=S)NNC(=O)c1nn(C)cc1Cl,-4.5%
6,CC(C)N(Cc1nnc(-c2ccccc2Br)o1)C(=O)c1cc(Cl)nc2ccccc12,-10.3%
7,COCCCNC(=O)Cn1c(=O)n(Cc2ccccc2Cl)c(=O)c2cc(OC)c(OC)cc21,-13.8%
8,O=C(Nc1ccc(OCCO)cc1)c1csc([C@H]2C[C@H](O)[C@@H](CO)O2)n1,-10.7%
9,CN(C)CCCO/N=C(\c1ccccc1)c1ccncc1,-6.88%
10,O=C(Cc1ccccc1)Nc1c(Cl)ccc2nsnc12,-10.4%
11,Cc1cccc(N2Cc3ccccc3C2=NC(=O)c2ccc(Cl)nc2)c1,1.35%
12,NC(Cc1ccccc1)c1csc(Nc2cc(Oc3ccccc3)ncn2)n1 (configuration not stated),-5.36%
13,COc1ccc(C2CC(c3cccs3)=NN2c2nc(C)c(C(C)=O)s2)cc1OC (configuration not stated),6.76%
14,O=C(Oc1ccccc1Cl)c1ccc(N2CCOCC2)c([N+](=O)[O-])c1,1.05%
15,O=C(NN=Cc1ccc(N2CCOCC2)cc1)c1cc2ccccc2cc1O,30.5% (active)
16,COc1ccc2c(c1OC)C(=O)OC2Nc1nc(-c2ccccc2)cs1 (configuration not stated),21.7% (active)
17,Cc1cc(C)c(C)c(S(=O)(=O)Nc2ccc(O)cc2)c1C,-7.06%
18,CC(C)CC(CO)N1CCN(C(=O)c2ccc(Cl)cc2Cl)CCC1=O (configuration not stated),-4.88%
19,O=C1/C(=C\c2ccc([N+](=O)[O-])cc2)CS(=O)(=O)C/C1=C/c1ccc([N+](=O)[O-])cc1,44.6% (active)
20,O=C(CN1C(=O)NC2(CCCCCC2)C1=O)NCc1cccs1,5.08%
21,O=C1C(=O)N(c2ccccc2)c2ccccc21,9.77%
22,COC(C)(C)[C@]12CC(O)(C(C)C)ON1[C@H]1CCCCC1N2O (some centres not stated),-0.99%
23,CCOc1ccc(NC(=O)C/C(C)=N/NC(=O)Cc2cccs2)cc1,-21.5%
